# Measurements published in PubChem BioAssay.
# Calls of active or inactive are those of the source.
# Experiments:
# [1] = tested on: Plasmodium falciparum Sir2 (PF13_0152, Sir2A); test: pfSir2 binders on small-molecule microarrays, primary screen, biochemical, small-molecule microarray, 635 nm fluorescence (AID 1098); conditions: small-molecule microarray binding, fluorescence 635 nm; higher = more signal;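 also: score merges spot fluorescence intensity with its signal-to-noise ratio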
# [2] = small-molecule microarray binders of probe aDKK1, primary screen, biochemical, biotinylated probe, 635/667 nm fluorescence (AID 1099); conditions: higher = more signal;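 also: score merges 667nm spot fluorescence with signal to noise across triplicate slides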
# [3] = small-molecule microarray binders of probe aCHRDL2, primary screen, biochemical, biotinylated probe, 635/667 nm fluorescence (AID 1100); conditions: higher = more signal
# [4] = splicing luciferase reporter signal modulators, primary screen, spliceosome inhibition project, cell-based, HEK293, splice +/- reporter (AID 1101); conditions: luminescence, 24 h, higher = more signal, called active from +8 up or from −8 down;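 also: HEK293 cells carrying a splicing-competent luciferase reporter gene; test concentration not given here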
# [5] = target: Fibroblast growth factor 10 (Homo sapiens) (UniProt O15520); test: FGF10 binders on small-molecule microarrays, primary screen, biochemical, small-molecule microarray, 635 nm fluorescence (AID 1102); conditions: FGF10 binding, fluorescence 635 nm, higher = more signal
# Sequence of Fibroblast growth factor 10 (Homo sapiens) (O15520 whole entry, looked up): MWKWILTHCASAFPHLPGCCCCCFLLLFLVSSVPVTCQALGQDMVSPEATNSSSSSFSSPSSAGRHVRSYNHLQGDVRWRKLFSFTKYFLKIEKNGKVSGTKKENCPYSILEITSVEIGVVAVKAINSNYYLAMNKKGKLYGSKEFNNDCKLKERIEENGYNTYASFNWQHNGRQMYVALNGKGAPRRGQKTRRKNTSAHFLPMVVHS
# [6] = tested on: glycogen synthase kinase-3 (GSK3A per assay name; protocol says GSK3B); test: GSK3 binders on small-molecule microarrays, primary screen, biochemical, small-molecule microarray, 635 nm fluorescence, GSK3A (AID 1103); conditions: small-molecule microarray binding, fluorescence 635 nm; higher = more signal; also: the record names both GSK3A and GSK3B
# [7] = target: Epidermal growth factor receptor (Homo sapiens) (UniProt P00533); test: EGFR binders on small-molecule microarrays, primary screen, biochemical, small-molecule microarray, 635 nm fluorescence (AID 1104); conditions: EGFR binding, higher = more signal;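 also: score merges 667 nm emission intensity with spot signal to noise over triplicate slides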
# Sequence of Epidermal growth factor receptor (Homo sapiens) (P00533 whole entry, looked up): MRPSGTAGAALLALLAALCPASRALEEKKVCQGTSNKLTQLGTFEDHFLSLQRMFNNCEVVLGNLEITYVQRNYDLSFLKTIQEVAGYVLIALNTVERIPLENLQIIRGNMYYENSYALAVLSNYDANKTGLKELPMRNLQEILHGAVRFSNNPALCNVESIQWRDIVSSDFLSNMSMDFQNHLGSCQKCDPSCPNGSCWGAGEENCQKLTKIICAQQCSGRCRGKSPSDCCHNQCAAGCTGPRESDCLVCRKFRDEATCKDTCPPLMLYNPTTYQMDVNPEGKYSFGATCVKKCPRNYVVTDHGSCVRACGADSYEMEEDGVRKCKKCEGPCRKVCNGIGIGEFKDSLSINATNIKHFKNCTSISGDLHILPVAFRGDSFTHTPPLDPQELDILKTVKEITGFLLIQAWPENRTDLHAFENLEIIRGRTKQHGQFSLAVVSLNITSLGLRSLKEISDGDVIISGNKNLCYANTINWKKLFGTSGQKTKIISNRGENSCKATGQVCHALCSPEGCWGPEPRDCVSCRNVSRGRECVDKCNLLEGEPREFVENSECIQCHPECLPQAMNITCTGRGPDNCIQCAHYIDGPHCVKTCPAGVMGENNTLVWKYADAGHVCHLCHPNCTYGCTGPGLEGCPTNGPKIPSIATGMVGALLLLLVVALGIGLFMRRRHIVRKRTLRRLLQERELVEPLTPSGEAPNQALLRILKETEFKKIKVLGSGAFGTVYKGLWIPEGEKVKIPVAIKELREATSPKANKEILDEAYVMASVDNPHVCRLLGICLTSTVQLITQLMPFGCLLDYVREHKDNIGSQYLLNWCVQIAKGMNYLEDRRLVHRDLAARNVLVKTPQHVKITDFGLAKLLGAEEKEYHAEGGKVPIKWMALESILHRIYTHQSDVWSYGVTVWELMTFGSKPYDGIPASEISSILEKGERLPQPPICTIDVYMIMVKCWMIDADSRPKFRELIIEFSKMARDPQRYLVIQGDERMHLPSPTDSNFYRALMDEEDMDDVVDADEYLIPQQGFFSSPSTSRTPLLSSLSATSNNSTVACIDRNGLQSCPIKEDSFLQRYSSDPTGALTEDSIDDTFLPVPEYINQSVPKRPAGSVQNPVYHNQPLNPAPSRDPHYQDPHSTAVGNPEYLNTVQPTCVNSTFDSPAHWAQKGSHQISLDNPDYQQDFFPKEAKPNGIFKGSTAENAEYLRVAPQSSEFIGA
# [8] = target: Follistatin-related protein 3 (Homo sapiens) (UniProt O95633); test: FSTL3 binders on small-molecule microarrays, primary screen, biochemical, small-molecule microarray, 635 nm fluorescence (AID 1105); conditions: FSTL3 binding, higher = more signal;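 also: score merges emission near 667 nm and signal to noise per printed spot across three slides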
# Sequence of Follistatin-related protein 3 (Homo sapiens) (O95633 whole entry, looked up): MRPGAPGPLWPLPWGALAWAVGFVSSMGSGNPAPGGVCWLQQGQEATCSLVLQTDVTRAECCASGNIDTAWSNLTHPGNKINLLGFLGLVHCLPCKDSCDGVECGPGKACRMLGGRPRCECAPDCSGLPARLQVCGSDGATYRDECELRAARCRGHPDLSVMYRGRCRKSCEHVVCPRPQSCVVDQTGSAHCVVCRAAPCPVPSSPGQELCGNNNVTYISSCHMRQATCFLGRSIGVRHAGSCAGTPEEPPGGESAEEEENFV
# [9] = target: Dickkopf-related protein 1 (Homo sapiens) (UniProt O94907); test: DKK1 binders on small-molecule microarrays, primary screen, biochemical, small-molecule microarray, 635 nm fluorescence scan (AID 1106); conditions: DKK1 binding, higher = more signal;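 also: score merges emission near 667 nm with signal to noise over three replicate slides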
# Sequence of Dickkopf-related protein 1 (Homo sapiens) (O94907 whole entry, looked up): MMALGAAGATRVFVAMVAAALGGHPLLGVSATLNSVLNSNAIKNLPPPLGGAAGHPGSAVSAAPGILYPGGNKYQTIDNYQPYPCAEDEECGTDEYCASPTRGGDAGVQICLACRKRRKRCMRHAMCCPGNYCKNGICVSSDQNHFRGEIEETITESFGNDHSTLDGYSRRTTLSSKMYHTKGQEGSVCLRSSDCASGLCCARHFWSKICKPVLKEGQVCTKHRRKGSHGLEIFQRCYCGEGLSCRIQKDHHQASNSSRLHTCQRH
# [10] = tested on: Inhibin beta A chain (activin A); test: INHBA (activin A) binders on microarrays, primary screen, biochemical, small-molecule microarray, 635 nm fluorescence scan (AID 1107); conditions: small-molecule microarray binding, higher = more signal;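 also: mouse activin A protein probed at 4.33 µg/mL on printed slides; score merges bound-protein fluorescence near 667 nm with spot signal-to-noise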
# [11] = tested on: Human papillomavirus type 1a protein E7 (residues 44-93); test: HPV1a E7 fragment binders on microarrays, primary screen, biochemical, small-molecule microarray, residues 44-93, 635 nm fluorescence (AID 1108); conditions: small-molecule microarray binding, fluorescence 635 nm; higher = more signal;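 also: E7 fragment applied at 1 µg/mL in TBST for 1 h at 4 C; score combines spot fluorescence with its signal to noise ratio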
# [12] = modulators of HCV replicon luciferase signal, primary screen, HCV replication inhibitor project, Huh7 cells, luciferase reporter (AID 1109); conditions: 48 h, higher = more signal;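 also: huh7 hepatoma cells harbouring a luciferase neomycin HCV replicon reporter; luciferase luminescence as measure of HCV replicon replication; test concentration not given here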
# [13] = target: Left-right determination factor 2 (Homo sapiens) (UniProt O00292); test: LEFTY2 binders on small-molecule microarrays, primary screen, biochemical, small-molecule microarray, 635 nm fluorescence scan (AID 1110); conditions: LEFTY2 binding, higher = more signal
# Sequence of Left-right determination factor 2 (Homo sapiens) (O00292 whole entry, looked up): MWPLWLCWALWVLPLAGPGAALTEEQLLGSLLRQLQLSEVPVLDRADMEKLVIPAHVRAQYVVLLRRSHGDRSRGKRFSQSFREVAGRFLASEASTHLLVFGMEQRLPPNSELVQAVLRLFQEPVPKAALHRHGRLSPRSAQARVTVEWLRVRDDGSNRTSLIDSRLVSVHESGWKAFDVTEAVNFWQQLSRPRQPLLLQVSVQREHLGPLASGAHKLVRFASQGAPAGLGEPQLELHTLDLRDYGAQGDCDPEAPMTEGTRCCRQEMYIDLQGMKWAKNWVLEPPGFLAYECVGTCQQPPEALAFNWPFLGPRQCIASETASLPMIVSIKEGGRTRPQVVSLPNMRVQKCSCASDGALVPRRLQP
# [14] = target: Calmodulin-1 (Homo sapiens) (UniProt P0DP23); test: CALM1 binders on microarrays, EGTA buffer, profiling panel, biochemical, small-molecule microarray, Cy5-labelled CALM1 (AID 1111); conditions: Cy5-CALM1 binding fluorescence, higher = more signal;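 also: labelled calmodulin applied in Tris saline Tween buffer holding calcium plus EGTA and DTT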
# [15] = target: Calmodulin-1 (Homo sapiens) (UniProt P0DP23); test: calcium-bound CALM1 binders on microarrays, profiling panel, artefact control for SMM control-protein annotation, biochemical, small-molecule microarray, Cy5-labelled CALM1, plus calcium (AID 1112); conditions: Cy5-CALM1 binding fluorescence, higher = more signal;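 also: score merges spot fluorescence with signal to noise from triplicate slides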
# [16] = small-molecule microarray binders of probe aWnt5a, primary screen, biochemical, biotinylated probe, 635/667 nm fluorescence (AID 1113); conditions: higher = more signal;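 also: score merges 667 nm fluorescence intensity with signal-to-noise per printed feature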
# [17] = small-molecule microarray binders of probe aShh, primary screen, biochemical, biotinylated probe, 635/667 nm fluorescence (AID 1114); conditions: higher = more signal;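 also: probe is biotin-labelled aShh protein from a stem cell growth factor screen; measures binding of labelled protein to compounds printed on the slide; score merges feature fluorescence at 667 nm with signal-to-noise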
# [18] = small-molecule microarray binders of probe aNog, primary screen, biochemical, biotinylated probe, 635/667 nm fluorescence (AID 1115); conditions: higher = more signal;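 also: probe is biotinylated aNog protein used at 0.15 µg/mL for 1 h at 4 C; z-score combines 667 nm fluorescence of each spot with its signal to noise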
# [19] = target: Torsin-1A-interacting protein 1 (Homo sapiens) (UniProt Q5JTV8); test: LAP1 binders from COS7 cell lysate, primary screen, small-molecule microarray, 635/667 nm fluorescence (AID 1116); conditions: COS7-hLAP1 lysate binding, 635 nm fluorescence, higher = more signal
# Sequence of Torsin-1A-interacting protein 1 (Homo sapiens) (Q5JTV8 whole entry, looked up): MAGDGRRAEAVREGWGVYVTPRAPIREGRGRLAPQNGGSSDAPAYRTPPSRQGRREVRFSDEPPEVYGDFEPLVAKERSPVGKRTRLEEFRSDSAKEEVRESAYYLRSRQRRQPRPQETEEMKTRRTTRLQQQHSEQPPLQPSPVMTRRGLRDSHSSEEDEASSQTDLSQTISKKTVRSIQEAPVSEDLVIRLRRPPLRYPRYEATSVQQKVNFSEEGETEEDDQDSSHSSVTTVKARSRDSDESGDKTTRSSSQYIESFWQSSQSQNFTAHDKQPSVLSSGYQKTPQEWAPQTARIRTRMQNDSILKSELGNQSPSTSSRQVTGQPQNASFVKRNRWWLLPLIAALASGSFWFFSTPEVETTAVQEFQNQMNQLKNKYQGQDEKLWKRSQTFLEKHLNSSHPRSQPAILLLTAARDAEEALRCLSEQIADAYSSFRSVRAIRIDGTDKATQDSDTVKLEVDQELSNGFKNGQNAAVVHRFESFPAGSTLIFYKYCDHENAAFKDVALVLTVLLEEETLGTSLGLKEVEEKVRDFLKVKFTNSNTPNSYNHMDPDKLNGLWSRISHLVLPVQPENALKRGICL
# [20] = target: Alpha-bungarotoxin (Bungarus multicinctus) (UniProt P60615); test: alpha-bungarotoxin binders on microarray, profiling panel, artefact control for SMM control protein annotation, biochemical, small-molecule microarray, Alexa647 label, 635/667 nm fluorescence (AID 1117); conditions: alpha-BTX-A647 binding fluorescence, higher = more signal
# Sequence of Alpha-bungarotoxin (Bungarus multicinctus) (P60615 whole entry, looked up): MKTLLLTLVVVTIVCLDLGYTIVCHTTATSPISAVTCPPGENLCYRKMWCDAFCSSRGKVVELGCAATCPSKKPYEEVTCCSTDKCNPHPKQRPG
SMILES,composite z-score [1],composite z-score [2],composite z-score [3],z-score [4],composite z-score [5],composite z-score [6],composite z-score [7],composite z-score [8],composite z-score [9],composite z-score [10],composite z-score [11],z-score [12],composite z-score [13],composite z-score [14],composite z-score [15],composite z-score [16],composite z-score [17],composite z-score [18],composite z-score [19],composite z-score [20]
COC(=O)[C@]1(Cc2ccccc2N=[N+]=[N-])N=C(c2ccc(OCCCO)cc2)O[C@@H]1c1ccccc1N=[N+]=[N-],1.35,0.0046,0.191,-0.71 (inactive),0.0833,-0.383,-0.049,0.488,-0.0862,0.755,-0.0688,-3.52,-0.0072,-0.062,-0.374,-0.129,-0.138,-0.51,0.412,0.019
CCCCC=C[C@@H](NC(=O)c1ccco1)c1ccccc1,0.276,0.373,0.557,0.808 (inactive),0.689,-0.877,0.12,0.296,0.0504,0.809,-0.244,-0.502,0.0518,1.31,0.137,0.0151,0.356,0.531,-0.153,1.18
CCCNC(=O)[C@@]1(c2ccc([N+](=O)[O-])cc2)CC(=O)N(CC23CC4CC(CC(C4)C2)C3)[C@@H]1c1ccc(CO)cc1,0.814,0.644,-0.0905,0.228 (inactive),0.425,0.108,0.533,1.34,0.138,-0.247,0.914,-2.86,0.421,-0.865,-0.827,0.0004,-0.569,0.0278,-0.303,1.01
NC(=O)NCC#Cc1ccc2c(c1)[C@]1(C(=O)N2)[C@H](C(=O)N2CCCCCCC2)[C@H]2C(=O)O[C@H](c3ccccc3)[C@H](c3ccccc3)N2[C@@H]1c1ccc(OCCO)cc1,1.2,2.11,1.36,-0.144 (inactive),1.29,0.748,1.35,1.63,1.75,1.53,1.18,-1.03,1.04,1.99,0.897,0.83,2.19,2.19,1.45,2.02
CCCNC(=O)[C@@H]1c2ccccc2C(=O)N(Cc2ccccc2)[C@H]1c1ccc(CO)cc1,0.405,-0.0972,0.933,0.0373 (inactive),-0.239,0.0282,-0.592,-0.637,-0.744,-0.217,0.656,-0.481,-0.595,-0.0977,-1.35,-0.152,-0.138,-0.216,0.142,0.918
